# Screening results from PubChem BioAssay.
# Sampled rows, rich in hits. Any-hit rate of the full collection: about 8%.
# SW480 rereplic: DNA re-replication induction in SW480 cells; SW480 DNA re-replication, Hoechst DNA content imaging, 48 h; Potency, µM (titrated, usually from 46.1 µM), inactives show top-dose re-replication activation, most hits filed as activators; 340,000 compounds, 1.8% hits; AID 624297; note: % of control where 0% means no effect; nearly all actives have a fitted effect of over 55% in size
#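 First, 250 cells per well were seeded. Next, compound or vehicle (23 nL) was pinned in, plates sat 48 hr at 37 C. Finally Hoechst was added for 40 min before fluorescence scanning.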
# HT1080 IDH1KD tx: kills HT-1080 cells with IDH1 knockdown. HT-1080 IDH1 knockdown viability, ATP luminescence, 48 h. Potency, µM (series often up to 46.1 µM), inactives show at the top dose activity, negative = toxicity, usual class: cytotoxic. 360,000 compounds, 2% hits;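 note: 0% = DMSO wells and -100% = cell-free medium wells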
#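 Luminescent ATP read-out (CellTiter-Glo, 10 min at room temperature) after 48 h compound exposure at 37 °C gave viability of IDH1-knockdown HT-1080 cells. Activity was normalised to DMSO and cell-free wells, then fitted as concentration-response curves.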
# MCF10A rerep: induces DNA re-replication in MCF 10a normal breast cells; MCF 10A DNA re-replication, Hoechst nuclear intensity, 48 h; Potency, µM (series often up to 46.1 µM), for inactives: top-dose activity, positive = re-replication, actives largely listed as activators; 350,000 compounds, 2.9% hits; note: % of control where 0% means no effect; nearly all actives have a fitted effect of over 50% in size
# KB-3-1 tox: kills parental KB-3-1 adenocarcinoma cells | KB-3-1 viability, CellTiter-Glo ATP luminescence, 72 h | AID 1347075 | 400,000 compounds, 1.4% hits | Potency, µM (doses to about 46.1 µM), hits mostly cytotoxic; note: % is set by controls: 0 for no effect and ±100 for the full control effect; nearly all actives have a fitted effect of over 60% in size
#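 Luminescent ATP read-out (CellTiter-Glo) measures survival of drug-naive KB-3-1 cells after 72 h compound exposure at 37 °C. Titration series was screened from lowest to highest concentration, with DMSO vehicle plates as background controls.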
# HT1080NT lethal: kills 2HG-producing HT-1080-NT fibrosarcoma cells. HT-1080-NT fibrosarcoma viability, CellTiter-Glo ATP luminescence, 48 h. Potency, µM (doses to about 46.1 µM), inactives show top-dose activity, negative = less viability, hits mostly cytotoxic. 360,000 compounds, 1.6% hits;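 note: NT is the 2HG producing partner of a matched IDH1 knockdown line; 0% = DMSO-treated cells and -100% = media-only wells without cells; nearly all actives have a fitted effect of over 55% in size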
#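 Compounds were tested in concentration-response format on HT-1080-NT cells for 48 hours at 37 degrees C. Cell viability came from CellTiter-Glo luminescence; curves were classified by r2, response magnitude and activity.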
# KB-V1 MDR tox: kills drug-selected multidrug resistant KB-V1 cells | 400,000 compounds, 3.4% hits | KB-V1 MDR cells viability, CellTiter-Glo, 72 h | Potency, µM (highest dose often 46.1 µM), actives largely listed as cytotoxic | AID 1347076; note: % is set by controls: 0 for no effect and ±100 for the full control effect; nearly all actives have a fitted effect of over 60% in size
#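 Following 72 h at 37 degrees C with compound, KB-V1 cell viability was read by CellTiter-Glo luminescence, medium being phenol-red-free DMEM plus 10% FBS; concentration-response parameters came from normalized, curve-fitted qHTS data.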
# Active calls of the source: *; i = inactive; u = inconclusive; x = no result given; ! = repeats disagree; [ ] = dose if it differs, or a comment. Calls come from the whole dose curve; as a rule, active = well fitted curve in the direction sought with a large enough effect; inconclusive = small, poorly fitted or top-dose-only effect, or another doubt; inactive = no such curve, though single readings can be large; an effect the other way counts as inactive or inconclusive. Potency is the fitted concentration of half-maximal effect.
SMILES,SW480 rereplic,HT1080 IDH1KD tx,MCF10A rerep,KB-3-1 tox,HT1080NT lethal,KB-V1 MDR tox
Cc1ccc(CSc2nc3c(c(SCC(=O)O)n2)CCCC3)cc1,-4%,4%,11%,i,0%,i
CCn1c(=O)n(CC)c2cc(NS(=O)(=O)c3ccccc3)ccc21,3%,2%,8%,u,0%,i
COc1ccc(C(C[N+](=O)[O-])c2c(-c3ccccc3)cc3ccccn23)cc1 (stereo not drawn),u,-2%,18µM*,u,-28%,u
O=C(Nc1ccnn1C1CCN(Cc2ccc(Cl)cc2)CC1)C1CCCC1,0%,1%,0%,x,4%,x
COc1ccc(CNc2nc(NCc3ccc(OC)cc3)c3[nH]cnc3n2)cc1,5%,u,12µM*,u,u,i
CC(C)c1cc(C(=O)NC(C)c2ccccc2)no1 (stereo not drawn),x,x,x,i,x,i
Fc1ccc2[nH]c3c(NCc4ccco4)ncnc3c2c1,x,x,x,u,x,i
O=C(Cn1cnc2sc(-c3ccccc3)cc2c1=O)NCc1ccccc1,16µM*,6.3µM*,4.6µM*,7.3µM*,7.9µM*,i
COc1ccc(-c2cn3nc(N4CCCC(C(=O)Nc5cccc(OC)c5)C4)sc3n2)cc1 (stereo not drawn),x,x,x,i,x,i
COc1ccc2[nH]cc(C(=O)CNc3nccs3)c2c1,x,x,x,i,x,i
O=C(N/N=C\c1ccc([N+](=O)[O-])o1)C1COc2ccccc2O1 (stereo not drawn),u,21µM*,u,u,u,i
Cc1ccc2nc(N/C(N)=N/S(=O)(=O)c3ccc([N+](=O)[O-])cc3)nc(C)c2c1,4%,2%,7%,i,-3%,i
CCc1ccccc1NC(=O)CSc1ncc(S(=O)(=O)c2ccccc2)c(N)n1,x,x,x,i,x,i
CCOC(=O)c1c(C)n(-c2ccc(OC)cc2)c2ccc(O)c(CN(C)C)c12,u,21µM*,11%,u,u,u
COC(=O)c1c(CCl)noc1C(=O)NCC1CCCO1 (stereo not drawn),8%,23µM*,-19%,i,-18%,i
CCN1CCN(CC(=O)c2ccc(OC)cc2)CC1,-55%,1%,2.1µM*,i,2%,i
Cn1nnc2c[n+](CC(=O)c3ccc4ccccc4c3)cc(Br)c21,u,21µM*,u,u,u,i
CCCCCCC(=O)N(O)C1CC(=O)N(c2ccc(Br)cc2)C1=O (stereo not drawn),u,16µM*,u,i,u,i
Cc1ccc(C(=O)/C=C\C(=O)c2ccc(C)cc2)cc1,u,u,u,i,-1%,i
COCCn1c(=NC(=O)CSCC(=O)NC2CCCCC2)sc2cc(OC)ccc21,5%,-2%,14%,u,-2%,2.9µM*
O=C(N/N=C1\CCc2ccccc21)c1ccncc1,u,-9%,3%,i,-9%,i
CCOc1ccccc1NC1=CC(=O)CC(c2ccccc2)C1 (stereo not drawn),u,13µM*,u,i,u,u
COC(=O)CC1(c2ccc(OC)cc2)C(=O)c2ccccc2C1=O,20%,u,86%,i,u,u
Cc1ccc(C(=O)NC2CC2)cc1S(=O)(=O)N1CCOCC1,-5%,9%,-7%,i,2%,i
Cc1ccc(S(=O)(=O)Nc2ccccc2CNc2cccc(C)n2)cc1,70%,1%,5%,i,-8%,5.8µM*
SMILES,SW480 rereplic,HT1080 IDH1KD tx,MCF10A rerep,KB-3-1 tox,HT1080NT lethal,KB-V1 MDR tox
COc1ccccc1NC(=O)N(CCN1CCOCC1)Cc1cc2cc(C)cc(C)c2[nH]c1=O,4%,-11%,13%,i,-4%,i
CC(=O)Nc1ccc(OCCCN2CCC(C(O)(c3ccccc3)c3ccccc3)CC2)cc1,x,u,x,i,-24%,i
CCCCN(CCCC)S(=O)(=O)c1ccc2oc(C(=O)N3CCOCC3)c(C)c2c1,10%,-24%,2%,i,2%,4.6µM*
Cc1c(C(=O)NCc2ccc(F)cc2)sc(=O)n1Cc1ccc(Cl)c(Cl)c1,x,u,x,u,u,16µM*
O=S(=O)(N/N=C/c1ccccc1OCc1ccc(Cl)cc1)c1ccccc1,u,-12%,3.3µM*,u,u,16µM*
CC(C)CN=C(NS(=O)(=O)c1ccccc1)C(Cl)(Cl)Cl,6.5µM*,6.5µM*,2.9µM*,8.2µM*,6.5µM*,u
COc1cc(/C=C2\COC/C(=C\c3cc(OC)c(OC)c(OC)c3)C2=O)cc(OC)c1OC,u,0.52µM*,u,u,u,u
Cc1nn2c(C)c(C(=O)NCc3cccc(Br)c3)cnc2c1-c1ccccc1,x,x,x,i,x,i
O=S(=O)(Nc1ccccn1)c1ccc(C(F)(F)F)cc1Cl,21µM*,13%,u,i,2%,i
Oc1ccc(Br)cc1-c1ccnn1-c1ccccc1,u,7.3µM*,7.3µM*,u,u,u
CCCCCn1cc2c(c1-c1ccc(Br)cc1)c(=O)n(C)c(=O)n2C,x,x,x,i,x,i
O=[N+]([O-])c1cccc(S(=O)(=O)Nc2ccc(Cc3ccncc3)cc2)c1,-27%,-4%,17%,i,9%,16µM*
Cc1ccc(NC(=O)c2cnn3c(C(F)F)cc(-c4ccccc4)nc23)cc1F,x,x,x,i,x,u
CCOC(=O)c1ccc(NS(=O)(=O)c2cn(C)c(C)n2)cc1,x,x,x,i,x,i
COc1cccc(Cn2c(NCc3ccc(C)cc3)nc3c2c(=O)n(C)c(=O)n3C)c1,x,x,x,i,x,i
COc1cnc(-c2ccccn2)nc1Sc1ccccc1,u,-18%,7%,i,u,i
COc1ccc(C2CC(c3ccccc3)=NN2C(=O)c2ccc(F)cc2)cc1 (stereo not drawn),6%,-26%,15%,i,-16%,i
O=C(C1COc2ccccc2O1)N1CCN(S(=O)(=O)c2cc(F)ccc2F)CC1 (stereo not drawn),1%,-1%,-2%,i,-2%,i
